PubChem BioAssay AID651820 (National Center for Advancing Translational Sciences (NCATS), 2012)
“And” between values parts separate entries of the source, which are not always exact repeats. Equal values may be shown once. Among all 340,000 compounds or so, about 12,000 (3.5%) were called active. Another 18% or so got no clear call; they are omitted. Calls follow the shape of the dose curve; as a rule, active = well fitted inhibition curve with a large enough effect; inconclusive = small, poorly fitted or top-dose-only effect, or another doubt; inactive = no such curve, though single readings can be large or run the other way. The list comes from a sample in which actives are over-represented; it also holds similar structures and randomly drawn compounds. More than one record can exist for a structure, and the calls need not agree.

Test: qHTS Assay for Inhibitors of Hepatitis C Virus (HCV)
Conditions: Huh7.5.1 HCVcc-Cre infection, luciferase reporter, 44 h; series mostly up to 41.8 µM; activity change, negative = inhibition: at the top concentration
Method in brief: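 1,000 cells/well; 4 h culture; + compound; + HCVcc-Cre (~0.5 moi); 44 h; luciferase substrate, RT 15 min; read 15 sec.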
% is scaled to controls: 0 for no effect and ±100 for the full control effect; potency is read from the fitted curve at half-maximal effect.

| Compound | activity change, negative = inhibition | Potency |
| --- | --- | --- |
| CCc1ccccc1OCC(=O)Nc1ccc(C)c(S(=O)(=O)N2CCCCCC2)c1 | – | 3.55 µM (active) |
| N#C/C(=C(/O)Cc1cccc2ccccc12)c1nc2ccccc2s1 | 13.7% (inactive) | – |
| CC1(C)C=Cc2c(ccc3c2OC[C@@H](c2ccc(O)cc2O)C3)O1 | -7.33% (inactive) | – |
| O=c1[nH]c(N2CCOCC2)nc2ccccc12 | 9.82% (inactive) | – |
| CC(C)(C)C(=O)CSc1ccc(S(=O)(=O)N2CCCC2)cn1 | 5.1% (inactive) | – |
| CC(C)(C)OC(=O)N/N=C/c1cn(-c2ccccc2)nc1-c1cccnc1 | -16.7% (inactive) | – |
| CCCCn1c(SCC(=O)NCC2CCCO2)nc2ccc(N3CCOCC3)cc2c1=O (stereo unspecified) | -14.7% (inactive) | – |
| O=c1c2ccccc2nc2n1C(CSc1ccc(Cl)cc1)CN2 (stereo unspecified) | -18.2% (inactive) | – |
| CCCCC/C=C/C1=CC(=O)C[C@H](c2ccc(Cl)cc2)C1 | -4.66% (inactive) | – |
| CC(C)CN(C(=O)CSc1ncnc2sccc12)C1CCS(=O)(=O)C1 (stereo unspecified) | 8.24% (inactive) | – |
| CCN1CCN(CCNC(=O)c2ccc(/C=C3/Sc4ccccc4N(Cc4cccc(C)c4)C3=O)cc2)CC1 | – | 8.91 µM (active) |
| CN(C)CCOC1c2ccccc2-c2ccccc21 | -15.1% (inactive) | – |
| CS(=O)(=O)c1sc2nc(-c3ccccc3)cc(-c3ccccc3)c2c1N | -20.9% (inactive) | – |
| COc1ccc(S(=O)(=O)N(CC(=O)N/N=C/c2ccccc2C(=O)O)c2ccccc2OC)cc1 | 19.8% (inactive) | – |
| COc1ccc(CNCCc2ccc3c(c2)OCO3)c(OC)c1OC | 13.6% (inactive) | – |
| COC(=O)C1=C(c2cc3ccccc3o2)C[C@@H]2CC[C@H]1N2C(=O)NC1CCCCC1 | – | 7.94 µM (active) |
| COc1ccc2[nH]c(=S)cc(C)c2c1 | 13.3% (inactive) | – |
| CC(CC(=O)Nc1cc(C(F)(F)F)ccc1Cl)c1ccccc1 (stereo unspecified) | -7.71% (inactive) | – |
| COc1ccc(-c2nc3cc(C)ccn3c2NC2CCCCC2)cc1SC1CCCCC1 | – | 3.55 µM (active) |
| CCOC(=O)/C(=N\Nc1ccccc1[N+](=O)[O-])c1csc(Nc2ccccc2)n1 | – | 5.01 µM (active) |
| CCOC(=O)[C@H]1[C@H]2COc3ccc(Br)cc3[C@@H]2N2C(=O)CN(C)C(=O)[C@@]12C | 47.2% (inactive) | – |
| COc1ccc(CCNc2ncnc3c2nnn3Cc2ccccc2)cc1 | -8.73% (inactive) | – |

| Compound | activity change, negative = inhibition | Potency |
| --- | --- | --- |
| COc1ccc(C2(C)ON(c3ccccc3C(F)(F)F)C2=O)cc1 (stereo unspecified) | 32.4% (inactive) | – |
| CC(=O)NC(C)c1nc2ccccc2n1Cc1ccccc1F (stereo unspecified) | 2.57% (inactive) | – |
| NC(=O)C1(Nc2ccc([N+](=O)[O-])cc2)CCCC1 | -3% (inactive) | – |
| CN(CC(=O)NCc1cccnc1)S(=O)(=O)c1cc(Cl)ccc1Cl | -1.4% (inactive) | – |
| Cc1ccc(S(=O)(=O)N2[C@@H](c3ccc(Br)cc3)C(C(=O)O)=C[C@H]2CC2CCCC2)cc1 | 4.65% (inactive) | – |
| Cc1cc(C)n2nc(C(=O)OCC(=O)N(CCC#N)c3ccc(F)cc3)nc2n1 | 24.9% (inactive) | – |
| COc1ccccc1CN(C)C(=O)c1cc2ccccc2o1 | 4.38% (inactive) | – |
| CCN(CC)CCNC(=O)c1cc(S(C)(=O)=O)ccc1OC | – | inactive and 35.5 µM (active) |
| Cn1c(N)c(C(=O)COC(=O)/C=C/c2cccc(C(F)(F)F)c2)c(=O)n(C)c1=O | 5.92% (inactive) | – |
| CC(C)(Oc1ccc(Cl)cc1)C(=O)OCC(=O)NCCc1ccc(S(N)(=O)=O)cc1 | 38.5% (inactive) | – |
| CCN(C(=O)COC(=O)CCC(=O)c1cccs1)C1CCCCC1 | 6.03% (inactive) | – |
| O=C(OCc1cc(=O)n2ccsc2n1)C1(c2ccc(Cl)cc2)CC1 | -13.4% (inactive) | – |
| CCOc1ccc2nc(N(CCCN(C)C)C(=O)c3ccc(C(=O)c4ccccc4)cc3)sc2c1 | -29.8% (inactive) | – |
| CCc1cccc(NC(=S)N(CCN(C)C)C2CCN(C(C)C)CC2)c1 | – | 8.91 µM (active) |
| CCN(CC(=O)Nc1cc(Cl)ccc1C)C(=O)CSCc1ccccc1 | 5.2% (inactive) | – |
| Cc1cc(C)c(-c2c(O)c3ccccc3n(C)c2=O)c(C)c1 | – | 11.2 µM (active) |
| CN(C)CCOCCOc1ccc(Cl)c2ccccc12 | – | 10 µM (active) |
| CC(Sc1nncn1C)C(=O)NCCC1=CCCCC1 (stereo unspecified) | 14.8% (inactive) | – |
| CC(=O)Nc1ccc(S(=O)(=O)NCC(=O)OCC(=O)c2ccc[nH]2)cc1 | 30.9% (inactive) | – |
| CCN(CC)CCNC(=O)c1sc2ncn(CC(=O)Nc3ccc(C)c(Cl)c3)c(=O)c2c1C | – | 8.91 µM (active) |
| O=C(NCC(=O)N1CCCCCCC1)c1ccccc1Cl | 12.8% (inactive) | – |
| COc1ccccc1NC1=NC2(CCCC2)N=C(N)N1 | 8.21% (inactive) | – |

| Compound | activity change, negative = inhibition | Potency |
| --- | --- | --- |
| CCCCn1c(N)c(N(CC(C)C)C(=O)C2CSC3(C)CCC(=O)N23)c(=O)[nH]c1=O (stereo unspecified) | 0.302% (inactive) | – |
| CCCOC(=O)Nc1sc2c(c1C(=O)OCC)CCC2 | – | 10 µM (active) |
| COc1ccc2nc3n(c(=O)c2c1)-c1cc(C)ccc1C(=O)NC3Cc1ccc(O)cc1 (stereo unspecified) | 15.7% (inactive) | – |
| CCCN=C1N(C)C[C@@H]2[C@@H]3C(=O)N(Cc4ccccc4)C(=O)[C@@H]3[C@](C)(C(=O)OC)N12 | 12% [at 8.37 µM] (inactive) | – |
| O=C(/C=C/c1ccccc1[N+](=O)[O-])NCC1CCCO1 (stereo unspecified) | 11.4% (inactive) | – |
| COc1cc(C=O)c(Br)cc1OCC(=O)NCc1ccccc1 | -9.16% (inactive) | – |
| Cc1ccccc1NC(=O)Cc1nc(COC(=O)c2cccnc2Cl)cs1 | -13.6% (inactive) | – |
| CCOc1cc2[nH]c(=S)n(Cc3ccc(C(=O)N4CCN(C)CC4)cc3)c(=O)c2cc1OCC | – | 12.6 µM (active) |
| CN(CC(=O)Nc1ccccc1Cl)C(=O)c1ccccc1SCC(=O)N1CCCC1 | 8.76% (inactive) | – |
| CCc1noc(C)c1C(=O)N1CCCC(N2CCN(c3ccc(F)cc3)CC2)C1 (stereo unspecified) | -13.5% (inactive) | – |
| O=c1c2ccccc2nc2n1C(CSCc1ccccc1)CS2 (stereo unspecified) | – | 14.1 µM (active) |
| CCOC(=O)CCCNC(=O)CN1C(=O)NC(CCc2ccccc2)C1=O (stereo unspecified) | 12.1% (inactive) | – |
| Cc1c(C(=O)OCC(=O)N(CCC#N)c2ccccc2)oc2c1ccc1ccccc12 | – | 8.91 µM (active) |
| CC1(C)CC[C@@]2(C(=O)O)C(C1)C1=CCC3[C@@]4(C)CC[C@H](O)C(C)(C)C4CC[C@@]3(C)[C@]1(C)C[C@H]2O (stereo partly specified) | 16.8% (inactive) | – |
| CCOC(=O)N1CCN(C(=O)COC(=O)c2cccc(S(C)(=O)=O)c2)CC1 | -10.6% (inactive) | – |
| c1ccc(Nc2nc(N3CCOCC3)c3ccccc3n2)cc1 | – | 11.2 µM (active) |
| CCN([C@H](CO)C(C)C)S(=O)(=O)c1ccccc1Br | 0.83% (inactive) | – |
| CN(CC(=O)NCCc1ccc(F)cc1)CC(=O)Nc1ccc(F)c(F)c1F | -17% (inactive) | – |
| C=C(C)CNC(=O)c1ccc(OC2CCN(C(=O)COC)CC2)cc1 | 12.3% (inactive) | – |
| COC(=O)CNS(=O)(=O)c1ccc(OC)cc1 | 32.7% (inactive) | – |
| Cc1cccc(N2CC(C(=O)Nc3ccccc3N3CCCC3)CC2=O)c1C (stereo unspecified) | -0.701% (inactive) | – |
| CCOC(=O)C1=C(C)NC(=O)NC1c1ccccc1 (stereo unspecified) | 6.14% (inactive) | – |

| Compound | activity change, negative = inhibition | Potency |
| --- | --- | --- |
| COc1ccc2[nH]c3c(c2c1)CCN[C@H]3C | -6.42% (inactive) | – |
| CCOC(=O)C1CCN(C(=O)c2cccc(S(=O)(=O)N(CC)c3ccccc3)c2)CC1 | -1.31% (inactive) | – |
| O=C(CC1SCCNC1=O)Nc1ccc(Cl)c(Cl)c1 (stereo unspecified) | 13.4% (inactive) | – |
| Cc1cccc(NC(=O)c2cccc(S(=O)(=O)N3CCCC3)c2)n1 | 7.31% (inactive) | – |
| COc1ccc(OC)c(Nc2nc3ccccc3n3cnnc23)c1 | – | 10 µM (active) |
| COc1cc(C(=O)NC2CCN(C)CC2)ccc1Nc1ncc2c(n1)N(C1CCC(O)CC1)CCC(=O)N2C (stereo unspecified) | -26.6% (inactive) | – |
| Cn1nc(C(=O)OCC(=O)N(Cc2ccccc2)C(C)(C)C)c2ccccc2c1=O | -24.2% (inactive) | – |
| COCCNC(=S)N/N=C/c1c(C)[nH]c2ccccc12 | – | 10 µM (active) |
| O=C(OCC(=O)N1CCc2ccccc21)C1CCCN1S(=O)(=O)c1ccc(Cl)cc1 (stereo unspecified) | 6.57% (inactive) | – |
| CC(=O)Nc1ccc(NC(=O)CS(=O)(=O)c2cn(CC(=O)N3CCCCC3)c3ccccc23)cc1 | 5.01% (inactive) | – |
| O=C(CNC(=O)c1ccccc1F)OCC(=O)c1c[nH]c2ccccc12 | 7.77% (inactive) | – |
| CC1CCN(c2ccc([N+](=O)[O-])c(SCCO)c2)CC1 | – | 10 µM (active) |
| O=C(c1ccc(Cl)nc1)N1CCN(S(=O)(=O)c2ccc3c(c2)OCCO3)CC1 | -7.42% (inactive) | – |
| CC(=O)c1cccc(NC(=O)c2cc(C)nn2-c2ccccc2)c1 | 24.4% (inactive) | – |
| COc1cccc(N(CC(=O)Nc2cccc(N(C)S(C)(=O)=O)c2)S(C)(=O)=O)c1 | -10.5% (inactive) | – |
| Cc1cc(C(=O)OCC(=O)N2C(C)CCCC2C)c2ccccc2n1 (stereo unspecified) | -14.7% (inactive) | – |
| Nc1ncnc2c1ncn2[C@@H]1O[C@H](CNS(=O)(=O)c2ccc(-c3ccno3)s2)[C@@H](O)[C@H]1O | 2.29% (inactive) | – |
| CCNc1nc(-c2cc3ccccc3o2)cs1 | -7.72% (inactive) | – |
| O=C(Nc1ccc2c(c1)C(=O)OC2)Nc1cccc2ccccc12 | 1.88% (inactive) | – |
| COc1cc(NC(=O)COC(=O)c2cc(S(=O)(=O)N3CCOCC3)ccc2F)cc(OC)c1 | -6.05% (inactive) | – |
| CC1CCCCC12NC(=O)N(CC(=O)N1CCN(c3ccccc3)CC1)C2=O (stereo unspecified) | -9.42% (inactive) | – |
| O=c1c2ccccc2nc2n1C(CSc1ccc(F)cc1)CN2 (stereo unspecified) | 12.2% (inactive) | – |

| Compound | activity change, negative = inhibition | Potency |
| --- | --- | --- |
| COc1ccc(S(=O)(=O)NCCOc2ccccc2)cc1F | 1.65% (inactive) | – |
| OCC1(CO)CC2(C1)CC(CO)(CO)C2 | 3.43% (inactive) | – |
| Brc1ccc(CN2CC[C@H]3C=CCc4cccc(c43)C2)cc1 | -12.9% (inactive) | – |
| Cc1noc(C)c1S(=O)(=O)N(C)C[C@H]1Oc2c(NC(=O)Nc3ccc4c(c3)OCO4)cccc2C(=O)N([C@H](C)CO)C[C@@H]1C | 7.05% (inactive) | – |
| Cc1ccc(SCC(=O)Nc2nncs2)cc1 | -2.67% (inactive) | – |
| CN(C(=O)COC(=O)Cc1ccccc1[N+](=O)[O-])C1CCS(=O)(=O)C1 (stereo unspecified) | 13.9% (inactive) | – |
| COc1cc(C(=O)CCc2ccc3c(c2)OCO3)cc(OC)c1OC | – | 14.1 µM (active) |
| COC1=CC(=O)OC(c2ccc(OC)cc2)C1 (stereo unspecified) | 1.66% (inactive) | – |
| CCOC(=O)Nc1ccc2c(c1)N(C(=O)CCN1CCN(CCO)CC1)c1ccccc1CC2 | 6.1% (inactive) | – |
| Cc1ccc(Nc2nc(N3CCOCC3)nc(N3CCOCC3)n2)cc1Cl | 4.85% (inactive) | – |
| COc1ccccc1/C=C/C(=O)OCC(=O)NC1CCCCCC1 | -4.31% (inactive) | – |
| CCN(CC)S(=O)(=O)c1ccc(Cl)c(C(=O)NCCN2CCOCC2)c1 | -1.51% (inactive) | – |
| CCN(C[C@H]1N[C@@](CC)(C(=O)OC)[C@H]2C(=O)N(Cc3ccccc3)C(=O)[C@@H]12)S(=O)(=O)c1ccccc1 | -2.21% (inactive) | – |
| O=C(CN1CCN(C2CCS(=O)(=O)C2)CC1)N1N=C(c2ccc(Cl)cc2)CC1c1ccco1 (stereo unspecified) | -27.2% (inactive) | – |
| COc1ccccc1N1CCN(C(=O)c2ccc(Cl)c(S(=O)(=O)N3CCCC3)c2)CC1 | – | 11.2 µM (active) |
| N#Cc1ccccc1S(=O)(=O)N1CCN(C(=O)c2cc(-c3ccccc3)nn2-c2ccccc2)CC1 | – | 11.2 µM (active) |
| Cc1ccc(C(=O)OCC(=O)N2CC(C)CC(C)C2)cc1S(=O)(=O)N1CCCCC1 (stereo unspecified) | -4.66% (inactive) | – |
| COc1ccc(Nc2cc(Cl)ccc2C(=O)O)cn1 | 7.73% (inactive) | – |
